Results from the supplement of paper PMC10849652.
The full data set covers some 8,800 targets. This sample favours those with a hit. About 0.5% of all pairs of compound and target were hits. A number with no mark means an inactive call.

Assays:
Assay in all cases: log2 fold change, soluble protein after heating vs DMSO (PISA); higher = thermal stabilisation; K562 lysate, 10 uM; active = over 0.2 and 3.5 SD of the protein, either way, in both replicates (recomputed)
vemurafenib = compound: CCCS(=O)(=O)Nc1ccc(F)c(C(=O)c2c[nH]c3ncc(-c4ccc(Cl)cc4)cc23)c1F [vemurafenib]
Procedure, shortened: (§1)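 Dounce homogenisation of K562 pellets in PBS pH 7.4 with 1 mM MgCl2 produced a crude extract, used at 1 mg/mL protein. Exposure to 10 μM compound lasted 30 min, and aliquots were then heated for 3 min across 48°C-58°C, pooled and brought to 0.5% NP-40 at 4°C. The supernatant after 21,000xg for 90 min was quantified by TMTpro 16plex LC-MS/MS with channel sums equalised. Duplicate values are given as log-two fold change in thermal stability relative to solvent controls.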

[1] = compound: CCCS(=O)(=O)Nc1ccc(F)c(C(=O)c2c[nH]c3ncc(Cl)cc23)c1F
Procedure, shortened: as §1

barasertib = compound: CCN(CCCOc1ccc2c(Nc3cc(CC(=O)Nc4cccc(F)c4)[nH]n3)ncnc2c1)CCOP(=O)(O)O [barasertib]
Procedure, shortened: as §1

[2] = compound: CC[C@@H]1C(=O)N(C)c2cnc(Nc3ccc(C(=O)NC4CCN(C)CC4)cc3OC)nc2N1C1CCCC1
Procedure, shortened: as §1

volasertib = compound: CC[C@@H]1C(=O)N(C)c2cnc(Nc3ccc(C(=O)N[C@H]4CC[C@H](N5CCN(CC6CC6)CC5)CC4)cc3OC)nc2N1C(C)C [volasertib]
Procedure, shortened: as §1

[3] = compound: CCn1c(C(=O)N(C2CC2)C2CC2)cc2c3c(ncn3C)c(Nc3cc(C)n(C)n3)nc21
Procedure, shortened: as §1

[4] = compound: CCn1cc(-c2ccnc3[nH]c(-c4cccc(CN(C)C)c4)cc23)c(-c2ccc(NC(=O)N(C)C)cc2)n1
Procedure, shortened: as §1

[5] = compound: CN1CCC(CNc2ccc3ncc(-c4cccc(OC(F)(F)F)c4)n3n2)CC1
Procedure, shortened: as §1

saracatinib = compound: CN1CCN(CCOc2cc(OC3CCOCC3)c3c(Nc4c(Cl)ccc5c4OCO5)ncnc3c2)CC1 [saracatinib]
Procedure, shortened: as §1

sotrastaurin = compound: CN1CCN(c2nc(C3=C(c4c[nH]c5ccccc45)C(=O)NC3=O)c3ccccc3n2)CC1 [sotrastaurin]
Procedure, shortened: as §1

Sequence of UniProt P04049 (P04049 whole entry, looked up): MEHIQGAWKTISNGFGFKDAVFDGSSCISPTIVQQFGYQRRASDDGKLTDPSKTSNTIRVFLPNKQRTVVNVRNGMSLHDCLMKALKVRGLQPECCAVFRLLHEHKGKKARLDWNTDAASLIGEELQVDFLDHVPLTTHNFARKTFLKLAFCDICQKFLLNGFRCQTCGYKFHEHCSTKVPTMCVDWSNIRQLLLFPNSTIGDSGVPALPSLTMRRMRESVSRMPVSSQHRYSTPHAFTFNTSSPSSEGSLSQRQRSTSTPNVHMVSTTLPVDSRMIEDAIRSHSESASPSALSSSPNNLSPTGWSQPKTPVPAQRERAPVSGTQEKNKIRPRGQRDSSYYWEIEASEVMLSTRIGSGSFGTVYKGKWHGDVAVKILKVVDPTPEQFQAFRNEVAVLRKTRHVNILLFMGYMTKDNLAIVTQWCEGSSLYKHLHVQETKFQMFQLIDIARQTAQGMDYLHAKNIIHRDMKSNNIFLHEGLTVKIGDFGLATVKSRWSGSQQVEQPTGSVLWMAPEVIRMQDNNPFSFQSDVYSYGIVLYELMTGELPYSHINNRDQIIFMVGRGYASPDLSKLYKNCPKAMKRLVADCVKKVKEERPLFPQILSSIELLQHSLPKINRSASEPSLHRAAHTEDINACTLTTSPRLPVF
Sequence of UniProt P23921 (P23921 whole entry, looked up): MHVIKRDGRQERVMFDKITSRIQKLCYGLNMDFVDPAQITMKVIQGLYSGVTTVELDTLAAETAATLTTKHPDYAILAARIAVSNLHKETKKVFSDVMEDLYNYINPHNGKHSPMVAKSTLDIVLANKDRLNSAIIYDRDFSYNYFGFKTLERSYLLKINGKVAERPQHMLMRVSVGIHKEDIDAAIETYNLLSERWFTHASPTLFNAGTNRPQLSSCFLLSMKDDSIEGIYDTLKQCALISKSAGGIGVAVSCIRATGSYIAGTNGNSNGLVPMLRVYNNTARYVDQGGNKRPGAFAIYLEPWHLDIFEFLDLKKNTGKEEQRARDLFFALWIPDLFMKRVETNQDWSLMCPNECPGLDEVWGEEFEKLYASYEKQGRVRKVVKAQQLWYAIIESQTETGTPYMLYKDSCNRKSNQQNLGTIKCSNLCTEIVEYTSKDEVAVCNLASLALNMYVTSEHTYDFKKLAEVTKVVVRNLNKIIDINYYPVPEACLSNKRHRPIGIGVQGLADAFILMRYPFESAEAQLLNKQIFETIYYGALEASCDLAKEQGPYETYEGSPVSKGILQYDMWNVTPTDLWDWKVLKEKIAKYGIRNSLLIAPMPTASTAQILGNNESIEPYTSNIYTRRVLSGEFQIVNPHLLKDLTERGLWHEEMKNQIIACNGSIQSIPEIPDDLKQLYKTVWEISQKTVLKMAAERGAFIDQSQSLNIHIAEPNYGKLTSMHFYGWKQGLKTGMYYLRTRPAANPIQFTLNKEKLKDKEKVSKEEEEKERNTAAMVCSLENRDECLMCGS
Sequence of UniProt Q8NC44 (Q8NC44 whole entry, looked up): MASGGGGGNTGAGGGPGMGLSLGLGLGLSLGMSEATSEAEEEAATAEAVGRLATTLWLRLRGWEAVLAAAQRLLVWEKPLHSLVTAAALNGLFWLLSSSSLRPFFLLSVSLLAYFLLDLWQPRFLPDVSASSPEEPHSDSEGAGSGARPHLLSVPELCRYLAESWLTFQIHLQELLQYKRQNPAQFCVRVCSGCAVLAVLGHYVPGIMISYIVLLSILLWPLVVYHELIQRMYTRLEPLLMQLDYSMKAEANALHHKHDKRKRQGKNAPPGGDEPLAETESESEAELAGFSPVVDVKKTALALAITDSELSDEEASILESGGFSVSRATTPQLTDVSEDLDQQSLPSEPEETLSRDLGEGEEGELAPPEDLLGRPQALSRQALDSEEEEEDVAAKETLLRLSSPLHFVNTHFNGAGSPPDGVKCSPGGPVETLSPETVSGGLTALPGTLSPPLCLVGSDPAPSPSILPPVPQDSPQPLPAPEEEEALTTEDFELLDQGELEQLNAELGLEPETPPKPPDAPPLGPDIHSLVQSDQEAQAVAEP
Sequence of UniProt Q9BUV8 (Q9BUV8 whole entry, looked up): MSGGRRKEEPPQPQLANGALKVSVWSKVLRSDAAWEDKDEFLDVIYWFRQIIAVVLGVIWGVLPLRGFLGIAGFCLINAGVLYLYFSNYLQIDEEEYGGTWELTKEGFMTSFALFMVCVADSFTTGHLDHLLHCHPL
Sequence of UniProt Q96DM3 (Q96DM3 whole entry, looked up): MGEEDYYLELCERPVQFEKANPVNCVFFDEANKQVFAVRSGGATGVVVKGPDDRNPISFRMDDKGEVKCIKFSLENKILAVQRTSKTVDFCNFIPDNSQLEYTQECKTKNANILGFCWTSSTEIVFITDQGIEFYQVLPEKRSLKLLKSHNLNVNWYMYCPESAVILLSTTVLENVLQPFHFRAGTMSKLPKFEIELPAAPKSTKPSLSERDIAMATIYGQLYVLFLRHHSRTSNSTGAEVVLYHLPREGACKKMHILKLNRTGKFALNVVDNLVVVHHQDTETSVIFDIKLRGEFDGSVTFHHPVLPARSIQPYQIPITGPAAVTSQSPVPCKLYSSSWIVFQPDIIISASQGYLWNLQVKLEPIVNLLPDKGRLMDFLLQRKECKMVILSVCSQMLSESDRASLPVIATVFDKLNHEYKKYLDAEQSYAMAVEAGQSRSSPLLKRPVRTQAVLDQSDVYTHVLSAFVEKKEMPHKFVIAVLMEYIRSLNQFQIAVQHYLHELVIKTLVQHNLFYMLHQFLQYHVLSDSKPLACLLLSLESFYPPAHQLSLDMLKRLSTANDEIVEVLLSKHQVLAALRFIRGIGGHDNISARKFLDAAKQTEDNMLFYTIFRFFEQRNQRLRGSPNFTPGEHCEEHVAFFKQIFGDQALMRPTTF
Sequence of UniProt P40938 (P40938 whole entry, looked up): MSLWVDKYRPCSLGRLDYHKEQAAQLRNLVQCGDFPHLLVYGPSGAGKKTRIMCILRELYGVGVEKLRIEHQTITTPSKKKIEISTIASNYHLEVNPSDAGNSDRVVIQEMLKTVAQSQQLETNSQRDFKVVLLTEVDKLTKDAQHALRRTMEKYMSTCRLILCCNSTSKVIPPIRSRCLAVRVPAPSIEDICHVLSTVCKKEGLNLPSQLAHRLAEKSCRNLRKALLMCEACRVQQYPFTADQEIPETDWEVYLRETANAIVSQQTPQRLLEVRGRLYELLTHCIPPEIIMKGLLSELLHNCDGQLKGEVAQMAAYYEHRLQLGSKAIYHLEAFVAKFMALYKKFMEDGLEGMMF
Sequence of UniProt O75446 (O75446 whole entry, looked up): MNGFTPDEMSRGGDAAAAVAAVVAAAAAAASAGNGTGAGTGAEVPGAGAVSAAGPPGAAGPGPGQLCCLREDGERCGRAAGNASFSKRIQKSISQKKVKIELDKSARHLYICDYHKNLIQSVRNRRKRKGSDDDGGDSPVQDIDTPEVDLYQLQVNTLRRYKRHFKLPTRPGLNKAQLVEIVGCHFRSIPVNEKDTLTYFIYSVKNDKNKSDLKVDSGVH
Sequence of UniProt P28702 (P28702 whole entry, looked up): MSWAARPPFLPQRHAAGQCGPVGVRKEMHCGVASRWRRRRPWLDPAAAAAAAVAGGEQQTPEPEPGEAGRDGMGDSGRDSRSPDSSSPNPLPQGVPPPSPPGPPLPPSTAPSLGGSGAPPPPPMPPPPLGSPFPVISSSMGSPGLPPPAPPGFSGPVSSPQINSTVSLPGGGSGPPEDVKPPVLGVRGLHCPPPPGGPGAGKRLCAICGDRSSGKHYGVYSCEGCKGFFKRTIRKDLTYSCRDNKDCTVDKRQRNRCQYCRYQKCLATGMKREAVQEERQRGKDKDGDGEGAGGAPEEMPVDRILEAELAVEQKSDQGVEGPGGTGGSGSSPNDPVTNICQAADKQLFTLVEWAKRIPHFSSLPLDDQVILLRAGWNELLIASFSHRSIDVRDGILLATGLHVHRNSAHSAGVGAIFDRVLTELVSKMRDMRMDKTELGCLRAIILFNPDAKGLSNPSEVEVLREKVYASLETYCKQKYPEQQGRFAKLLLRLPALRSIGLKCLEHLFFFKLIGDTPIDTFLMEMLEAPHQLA
Sequence of UniProt Q16576 (Q16576 whole entry, looked up): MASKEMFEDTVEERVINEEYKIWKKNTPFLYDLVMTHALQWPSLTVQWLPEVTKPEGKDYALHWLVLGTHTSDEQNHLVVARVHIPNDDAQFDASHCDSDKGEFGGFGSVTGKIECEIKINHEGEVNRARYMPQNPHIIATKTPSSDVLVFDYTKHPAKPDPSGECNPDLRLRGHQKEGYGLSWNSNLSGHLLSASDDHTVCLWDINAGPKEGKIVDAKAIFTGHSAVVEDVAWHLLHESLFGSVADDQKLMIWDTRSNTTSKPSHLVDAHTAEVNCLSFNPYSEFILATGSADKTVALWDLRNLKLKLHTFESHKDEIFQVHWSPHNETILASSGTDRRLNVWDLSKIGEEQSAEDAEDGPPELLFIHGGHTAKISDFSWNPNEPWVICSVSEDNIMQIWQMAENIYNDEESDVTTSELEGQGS
Sequence of UniProt Q5HYI8 (Q5HYI8 whole entry, looked up): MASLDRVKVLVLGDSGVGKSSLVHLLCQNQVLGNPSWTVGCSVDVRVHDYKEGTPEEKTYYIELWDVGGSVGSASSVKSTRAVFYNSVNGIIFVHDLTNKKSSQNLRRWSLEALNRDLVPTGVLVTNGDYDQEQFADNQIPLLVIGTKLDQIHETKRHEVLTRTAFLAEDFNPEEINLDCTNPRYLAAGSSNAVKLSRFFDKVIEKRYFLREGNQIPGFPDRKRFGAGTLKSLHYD

How did the log2 fold change (vemurafenib) turn out when RPL31 (UniProt P62899) was run?
Its log2 fold change is 0.01.

And the log2 fold change [1]?
Its log2 fold change is 0.004.

And the log2 fold change (barasertib)?
Its log2 fold change is 0.004.

What about the log2 fold change [2] of the same target?
The log2 fold change was 0.006.

What about the log2 fold change (volasertib) of the same target?
The log2 fold change was -0.005.

What about the log2 fold change [3] of the same target?
The log2 fold change was -0.013.

And the log2 fold change [4]?
The log2 fold change was -0.043.

And the log2 fold change [5]?
The log2 fold change was -0.005.

What about the log2 fold change (saracatinib) of the same target?
The log2 fold change was 0.024.

And the log2 fold change (sotrastaurin)?
Its log2 fold change is 0.014.

For RPL28 (UniProt P46779), which log2 fold change (vemurafenib) is on record?
Its log2 fold change is 0.

And the log2 fold change [1]?
Its log2 fold change is -0.016.

What about the log2 fold change (barasertib) of the same target?
Its log2 fold change is -0.049.

And the log2 fold change [2]?
The log2 fold change was -0.001.

And the log2 fold change (volasertib)?
The log2 fold change was 0.006.

And the log2 fold change [3]?
The log2 fold change was -0.017.

What about the log2 fold change [4] of the same target?
Its log2 fold change is 0.278 (active).

And the log2 fold change [5]?
Its log2 fold change is -0.066.

And the log2 fold change (saracatinib)?
The log2 fold change was -0.011.

What about the log2 fold change (sotrastaurin) of the same target?
The log2 fold change was -0.038.

With SAMHD1 (UniProt Q9Y3Z3) as the target, how does the log2 fold change (vemurafenib) read?
The log2 fold change was 0.034.

What about the log2 fold change [1] of the same target?
The log2 fold change was 0.045.

What about the log2 fold change (barasertib) of the same target?
The log2 fold change was 0.007.

And the log2 fold change [2]?
The log2 fold change was -0.032.

What about the log2 fold change (volasertib) of the same target?
Its log2 fold change is -0.037.

What about the log2 fold change [3] of the same target?
The log2 fold change was 0.068.

What about the log2 fold change [4] of the same target?
The log2 fold change was -0.096.

And the log2 fold change [5]?
The log2 fold change was 0.079.

And the log2 fold change (saracatinib)?
Its log2 fold change is -0.052.

What about the log2 fold change (sotrastaurin) of the same target?
The log2 fold change was 0.032.

For RIPK1 (UniProt Q13546), which log2 fold change (vemurafenib) is on record?
Its log2 fold change is -0.053.

What about the log2 fold change [1] of the same target?
Its log2 fold change is 0.027.

What about the log2 fold change (barasertib) of the same target?
The log2 fold change was 0.01.

And the log2 fold change [2]?
Its log2 fold change is -0.026.

What about the log2 fold change (volasertib) of the same target?
The log2 fold change was -0.066.

And the log2 fold change [3]?
Its log2 fold change is 0.027.

What about the log2 fold change [4] of the same target?
The log2 fold change was -0.019.

What about the log2 fold change [5] of the same target?
Its log2 fold change is -0.013.

And the log2 fold change (saracatinib)?
Its log2 fold change is 0.016.

And the log2 fold change (sotrastaurin)?
The log2 fold change was -0.045.

With RIC1 (UniProt Q4ADV7) as the target, how does the log2 fold change (vemurafenib) read?
The log2 fold change was -0.055.

What about the log2 fold change [1] of the same target?
Its log2 fold change is 0.021.

And the log2 fold change (barasertib)?
The log2 fold change was -0.013.

What about the log2 fold change [2] of the same target?
Its log2 fold change is 0.029.

What about the log2 fold change (volasertib) of the same target?
Its log2 fold change is 0.009.

What about the log2 fold change [3] of the same target?
The log2 fold change was 0.017.

And the log2 fold change [4]?
The log2 fold change was -0.29.

And the log2 fold change [5]?
Its log2 fold change is 0.004.

What about the log2 fold change (saracatinib) of the same target?
Its log2 fold change is -0.012.

What about the log2 fold change (sotrastaurin) of the same target?
The log2 fold change was -0.008.

What does the source list for RAP1B (UniProt F5GZG1)?
log2 fold change (vemurafenib): 0.025; log2 fold change [1]: -0.069; log2 fold change (barasertib): 0.043; log2 fold change [2]: -0.013; log2 fold change (volasertib): -0.015; log2 fold change [4]: 0.471; log2 fold change [5]: 0.041; log2 fold change (saracatinib): 0.094; log2 fold change (sotrastaurin): -0.038

What does the source list for RETREG2 (UniProt Q8NC44)?
log2 fold change (vemurafenib): 0.037; log2 fold change [1]: -0.036; log2 fold change (barasertib): 0.033; log2 fold change [2]: -0.009; log2 fold change (volasertib): 0.09; log2 fold change [3]: -0.086; log2 fold change [4]: -0.261; log2 fold change [5]: 0.014; log2 fold change (sotrastaurin): 0.112

What does the source list for RRM1 (UniProt P23921)?
log2 fold change (vemurafenib): 0.023; log2 fold change [1]: 0.018; log2 fold change (barasertib): 0.011; log2 fold change [2]: -0.065; log2 fold change (volasertib): -0.063; log2 fold change [3]: 0.003; log2 fold change [4]: -0.045; log2 fold change [5]: -0.031; log2 fold change (saracatinib): -0.02; log2 fold change (sotrastaurin): -0.016

What does the source list for RELN (UniProt P78509)?
log2 fold change (vemurafenib): 0.043; log2 fold change [1]: -0.098; log2 fold change (barasertib): 0.004; log2 fold change [2]: 0.024; log2 fold change (volasertib): -0.019; log2 fold change [3]: 0.021; log2 fold change [4]: -0.024; log2 fold change [5]: 0.152; log2 fold change (saracatinib): 0.035; log2 fold change (sotrastaurin): 0.02

With RAF1 isoform 2 (UniProt P04049) as the target, how does the log2 fold change (vemurafenib) read?
The log2 fold change was 0.739 (active).

What about the log2 fold change [1] of the same target?
The log2 fold change was -0.142.

And the log2 fold change (barasertib)?
The log2 fold change was 0.068.

What about the log2 fold change [2] of the same target?
Its log2 fold change is -0.159.

What about the log2 fold change (volasertib) of the same target?
Its log2 fold change is -0.083.

And the log2 fold change [3]?
The log2 fold change was -0.029.

What about the log2 fold change [4] of the same target?
The log2 fold change was -0.028.

What about the log2 fold change [5] of the same target?
The log2 fold change was -0.037.

And the log2 fold change (saracatinib)?
The log2 fold change was -0.014.

What about the log2 fold change (sotrastaurin) of the same target?
Its log2 fold change is -0.041.

Which log2 fold change (vemurafenib) does the source give for RABL3 (UniProt Q5HYI8) here?
The log2 fold change was 0.043.

What about the log2 fold change [1] of the same target?
Its log2 fold change is 0.024.

What about the log2 fold change (barasertib) of the same target?
Its log2 fold change is 0.033.

What about the log2 fold change [2] of the same target?
The log2 fold change was -0.072.

What about the log2 fold change (volasertib) of the same target?
The log2 fold change was -0.045.

What about the log2 fold change [3] of the same target?
The log2 fold change was 0.632.

What about the log2 fold change [4] of the same target?
The log2 fold change was -0.045.

And the log2 fold change [5]?
The log2 fold change was -0.032.

What about the log2 fold change (saracatinib) of the same target?
Its log2 fold change is 0.018.

And the log2 fold change (sotrastaurin)?
Its log2 fold change is 0.069.

Which results are given for RFC3 (UniProt P40938)?
log2 fold change (vemurafenib): 0.021; log2 fold change [1]: 0.025; log2 fold change (barasertib): 0.046; log2 fold change [2]: -0.033; log2 fold change (volasertib): -0.065; log2 fold change [3]: 0.013; log2 fold change [4]: 0.133; log2 fold change [5]: 0.001; log2 fold change (saracatinib): 0.001; log2 fold change (sotrastaurin): 0.039

With RMC1 (UniProt Q96DM3) as the target, how does the log2 fold change (vemurafenib) read?
The log2 fold change was 0.009.

What about the log2 fold change [1] of the same target?
The log2 fold change was 0.029.

What about the log2 fold change (barasertib) of the same target?
The log2 fold change was 0.003.

And the log2 fold change [2]?
The log2 fold change was 0.028.

And the log2 fold change (volasertib)?
Its log2 fold change is -0.044.

And the log2 fold change [3]?
Its log2 fold change is -0.02.

And the log2 fold change [4]?
The log2 fold change was 0.

What about the log2 fold change [5] of the same target?
Its log2 fold change is 0.024.

And the log2 fold change (saracatinib)?
The log2 fold change was 0.018.

And the log2 fold change (sotrastaurin)?
The log2 fold change was -0.015.

For RAB5IF isoform 5 (UniProt Q9BUV8), which log2 fold change (vemurafenib) is on record?
Its log2 fold change is -0.075.

And the log2 fold change [1]?
Its log2 fold change is 0.129.

And the log2 fold change (barasertib)?
The log2 fold change was 0.142.

What about the log2 fold change [2] of the same target?
Its log2 fold change is -0.03.

And the log2 fold change (volasertib)?
Its log2 fold change is -0.398.

What about the log2 fold change [4] of the same target?
The log2 fold change was 0.928 (active).

And the log2 fold change [5]?
The log2 fold change was -0.362.

And the log2 fold change (saracatinib)?
The log2 fold change was 0.009.

With SAP30 (UniProt O75446) as the target, how does the log2 fold change (vemurafenib) read?
The log2 fold change was -0.016.

And the log2 fold change [1]?
The log2 fold change was 0.006.

And the log2 fold change (barasertib)?
Its log2 fold change is 0.051.

And the log2 fold change [2]?
The log2 fold change was 0.063.

And the log2 fold change (volasertib)?
Its log2 fold change is -0.054.

What about the log2 fold change [4] of the same target?
Its log2 fold change is 0.103.

And the log2 fold change [5]?
Its log2 fold change is -0.022.

And the log2 fold change (saracatinib)?
Its log2 fold change is 0.016.

What about the log2 fold change (sotrastaurin) of the same target?
The log2 fold change was -0.013.

How did the log2 fold change (vemurafenib) turn out when RXRB isoform 3 (UniProt P28702) was run?
The log2 fold change was 0.028.

And the log2 fold change [1]?
Its log2 fold change is 0.136.

What about the log2 fold change (barasertib) of the same target?
The log2 fold change was 0.106.

And the log2 fold change [2]?
The log2 fold change was 0.008.

What about the log2 fold change (volasertib) of the same target?
The log2 fold change was -0.125.

And the log2 fold change [4]?
The log2 fold change was -0.008.

What about the log2 fold change [5] of the same target?
Its log2 fold change is -0.089.

And the log2 fold change (saracatinib)?
Its log2 fold change is -0.048.

What about the log2 fold change (sotrastaurin) of the same target?
The log2 fold change was -0.051.

What does the source list for RBBP7 (UniProt Q16576)?
log2 fold change (vemurafenib): 0.044; log2 fold change [1]: -0.021; log2 fold change (barasertib): -0.072; log2 fold change [2]: -0.017; log2 fold change (volasertib): -0.004; log2 fold change [3]: -0.002; log2 fold change (saracatinib): 0.021; log2 fold change (sotrastaurin): 0.043
